Data on 16 compounds can be found in PubChem BioAssay (NCI).

Among the test systems are NCI-H23 lung; NCI-H226 lung; NCI-H322M lung; HOP-62 NSCLC; NCI-H460 lung; NCI-H522 lung; A549/ATCC NSCLC; 786-0 renal; COLO 205 colon; DU-145 prostate.
Holding throughout (experiment): NCI-60 one-dose screen, 48 h (100 = growth as untreated, 0 = no growth, -100 = all killed)
Settings in all cases: 10 µM

The structures appear in SMILES notation. Compounds without any hit were thinned out: in the full panel of roughly 83,000, 20% have a hit.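 Assay: single dose, 48 h. Readout: percent growth (0 = no net growth; negative = cell death). Active: <10.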 A number with no mark means an inactive call. Active and inactive are the calls of the source.

As for `Cc1cccc(C)c1NC(=O)c1sc2nc3c(cc2c1N)C(=O)CCC3`, the growth with NCI-H23 lung was 65.6%; with NCI-H226 lung, 83%; in the test with NCI-H322M lung, 46.4%; with HOP-62 NSCLC it was 112%; in the test on NCI-H460 lung, 25.4%; in the test with NCI-H522 lung it was 61.7%. For the same compound, the growth with A549/ATCC NSCLC was 35.6%; in the test with 786-0 renal it was 92.2%; in the test on COLO 205 colon, 15.2%; in the test on DU-145 prostate, 93.2%.
`O=C(Nc1cccc(-n2cc(-c3ccncc3)c(-c3ccc(O)c(Cl)c3)n2)c1)Nc1cccc(C(F)(F)F)c1`: the growth with NCI-H23 lung is -5.75% (active); in the test with NCI-H226 lung, 57.5%; in the test with NCI-H322M lung it was -10.3% (active); in the test on HOP-62 NSCLC it was -3.45% (active); in the test with NCI-H460 lung, -4.53% (active); with NCI-H522 lung it was -6.25% (active). Also, the growth with A549/ATCC NSCLC was -6.05% (active); with 786-0 renal, 14.9%; in the test on COLO 205 colon, 22.7%; in the test on DU-145 prostate it was 12.8%.
On to `CC(=O)c1nc2ccccc2n1CCNC(N)=O`, for which the growth in the test on NCI-H23 lung was 82.1%; with NCI-H226 lung it was 100%; in the test with NCI-H322M lung, 95%; in the test on HOP-62 NSCLC, 70.3%; with NCI-H460 lung it was 55.2%; with NCI-H522 lung, 61.8%. Also, the growth is 62.3% in the test on A549/ATCC NSCLC, 95.1% in the test on 786-0 renal, 69.7% with COLO 205 colon and 93.2% in the test on DU-145 prostate.
In the case of `CN(C)CCNC(=O)c1cccn2c(=O)c3cc4ccccc4cc3nc12`, the growth is -3.24% (active) in the test on NCI-H23 lung; -16% (active) with NCI-H226 lung; 3.8% (active) in the test with NCI-H322M lung; -26.8% (active) in the test on HOP-62 NSCLC; -31.7% (active) in the test with NCI-H460 lung; -88.5% (active) with NCI-H522 lung. The growth with A549/ATCC NSCLC was -27.1% (active); with 786-0 renal, -31.3% (active); in the test on COLO 205 colon it was -15.2% (active); in the test on DU-145 prostate, -3.1% (active).
Consider `Cc1cccc2c1O/C(=C\c1ccc([N+](=O)[O-])o1)C2=O`, for which the growth in the test with NCI-H23 lung is -39.8% (active); in the test on NCI-H226 lung, -57.8% (active); in the test on NCI-H322M lung, 37.9%; with HOP-62 NSCLC, -25.6% (active); in the test on NCI-H460 lung, -58.5% (active); in the test with NCI-H522 lung it was -77.4% (active). Besides, the growth in the test on A549/ATCC NSCLC was -12.2% (active); in the test with 786-0 renal it was -39.5% (active); in the test on COLO 205 colon, -84.3% (active); with DU-145 prostate, -62.7% (active).
Consider `Cc1cccc2c(NCCN(C)C)c3cccc(C(=O)NCCN(C)C)c3nc12`, for which the growth in the test on NCI-H23 lung was 6.76% (active); with NCI-H226 lung, 22.4%; in the test on NCI-H322M lung it was -5.21% (active); in the test on HOP-62 NSCLC it was 4.88% (active); with NCI-H460 lung it was -13.2% (active); with NCI-H522 lung, -43.7% (active). Also, the growth was 16.2% with A549/ATCC NSCLC, 14.5% in the test on 786-0 renal, 0.559% (active) with COLO 205 colon and -20.1% (active) with DU-145 prostate.
Turning to `Cc1ccc(C(=O)N2C/C(=C/c3ccc(F)cc3)C(=O)/C(=C/c3ccc(F)cc3)C2)cc1`, the growth in the test on NCI-H23 lung was 97.6%; in the test with NCI-H226 lung, 86.9%; with NCI-H322M lung it was 90.6%; with HOP-62 NSCLC, 96.4%; in the test on NCI-H460 lung, 101%; in the test on NCI-H522 lung it was 67.7%. Moreover, the growth is 94.5% with A549/ATCC NSCLC, 91.6% in the test with 786-0 renal, 111% with COLO 205 colon and 101% with DU-145 prostate.
Consider `O=C1/C(=C/c2ccc([N+](=O)[O-])s2)Oc2ccccc21`, for which the growth with NCI-H23 lung was -37% (active); in the test with NCI-H226 lung it was -0.59% (active); in the test on NCI-H322M lung, -21.5% (active); in the test with HOP-62 NSCLC it was 3.77% (active); in the test on NCI-H460 lung, -27.7% (active); with NCI-H522 lung, -68.8% (active). Also, the growth in the test on A549/ATCC NSCLC is -22.2% (active); in the test with 786-0 renal, -37% (active); with COLO 205 colon, -69.2% (active); in the test with DU-145 prostate, 4.99% (active).
Take `CC(=O)c1cc(Cl)ccc1O`: the growth in the test on NCI-H23 lung was 106%; with NCI-H226 lung, 98.1%; in the test on NCI-H322M lung it was 101%; in the test with HOP-62 NSCLC, 107%; in the test with NCI-H460 lung, 101%; in the test with NCI-H522 lung it was 118%. Moreover, the growth with A549/ATCC NSCLC is 101%; with 786-0 renal it was 104%; in the test on COLO 205 colon, 112%; with DU-145 prostate it was 105%.
For `CCN(CC)CCSCCN(CC)CC`, the growth in the test with NCI-H23 lung was 102%; in the test with NCI-H226 lung, 101%; in the test with NCI-H322M lung, 109%; with HOP-62 NSCLC, 108%; with NCI-H460 lung it was 102%; with NCI-H522 lung it was 84.1%. Further, the growth in the test on A549/ATCC NSCLC is 103%; with 786-0 renal, 102%; in the test with COLO 205 colon, 106%; in the test on DU-145 prostate, 109%.
For the compound `Cc1ccc(NC(=O)Nc2cccnc2)cc1NC(=O)Nc1cccnc1`, the growth in the test on NCI-H23 lung was 88.4%; in the test on NCI-H226 lung, 95.3%; with NCI-H322M lung, 100%; in the test with HOP-62 NSCLC, 117%; in the test on NCI-H460 lung, 85.9%; in the test with NCI-H522 lung, -37.3% (active). Moreover, the growth in the test with A549/ATCC NSCLC is 30.8%; in the test on 786-0 renal it was 94.8%; in the test with COLO 205 colon it was 118%; with DU-145 prostate, 98.2%.
As for `N#Cc1ncc(Br)c(NC2CCCCCC2)n1`, the growth in the test on NCI-H23 lung is 103%; in the test with NCI-H226 lung, 97.1%; with NCI-H322M lung, 105%; in the test with HOP-62 NSCLC, 106%; in the test with NCI-H460 lung, 116%; in the test on NCI-H522 lung, 110%. Also, the growth with A549/ATCC NSCLC is 89%; in the test on 786-0 renal, 104%; with COLO 205 colon, 113%; in the test with DU-145 prostate it was 103%.
As to `CN(C)CCOc1nc2ccccc2c2c1-c1ccc(Cl)cc1C2=O`, the growth in the test on NCI-H23 lung is -43.9% (active); with NCI-H226 lung it was 3.47% (active); in the test on NCI-H322M lung, -34% (active); in the test with HOP-62 NSCLC it was -20.4% (active); with NCI-H460 lung it was -20.7% (active); with NCI-H522 lung, -65.5% (active). The growth is -28.4% (active) with A549/ATCC NSCLC, 12.7% in the test on 786-0 renal, -76.1% (active) with COLO 205 colon and -14.2% (active) with DU-145 prostate.
Consider `N=c1nc(N)ncn1-c1ccccc1`, for which the growth with NCI-H23 lung is 93.1%; with NCI-H226 lung, 89.9%; in the test on NCI-H322M lung, 108%; in the test with HOP-62 NSCLC, 92.9%; in the test on NCI-H460 lung it was 106%; in the test on NCI-H522 lung, 83.1%. The growth was 92.4% in the test on A549/ATCC NSCLC, 98% with 786-0 renal, 101% with COLO 205 colon and 112% with DU-145 prostate.
On to `COc1ccc2nc3ccccc3c(NCCNCC(C)O)c2c1` (stereo not given), for which the growth in the test with NCI-H23 lung was -2.17% (active); with NCI-H226 lung, -4.19% (active); in the test with NCI-H322M lung it was -3.32% (active); in the test with HOP-62 NSCLC it was -13.6% (active); in the test on NCI-H460 lung it was -10.8% (active); with NCI-H522 lung it was -26.5% (active). For the same compound, the growth with A549/ATCC NSCLC is -36.4% (active); in the test with 786-0 renal, 0.024% (active); in the test with COLO 205 colon it was -27.5% (active); with DU-145 prostate, 9.52% (active).
Consider `COc1ccc(Nc2nc3ccc(NC(=O)NC4CCCCC4)cc3[nH]c2=O)cc1`, for which the growth in the test with NCI-H23 lung is 94.1%; in the test with NCI-H226 lung, 94.5%; in the test on NCI-H322M lung it was 96.1%; with HOP-62 NSCLC, 83.9%; in the test with NCI-H460 lung it was 102%; with NCI-H522 lung, 87.3%. In addition, the growth was 89.5% with A549/ATCC NSCLC, 72.7% with 786-0 renal, 112% in the test on COLO 205 colon and 107% in the test with DU-145 prostate.
